Source: PubChem BioAssay (NCI)
About 83,000 compounds went through this panel and 20% of them were active in at least one assay; those are over-represented in the sample as a whole.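 For each line, cells grew in 96-well plates with the test compound present at a single concentration for 48 hours.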 The source made the active and inactive calls. How the source made its calls: active means growth percent below 10; inactive means the rest.

Test system: MDA-MB-468 breast
Experiment: NCI-60 one-dose screen, 48 h (100 = growth as untreated, 0 = no growth, -100 = all killed)
Details: 10 µM unless noted

| Compound | growth |
| --- | --- |
| O=C(N=Nc1c(O)[nH]c2ccccc12)c1oc2ccccc2c1CN1CCN(c2ccccc2)CC1 | -46% (active) |
| CCOC(=O)C1=CCC(n2cc(F)c(=O)[nH]c2=O)O1 (stereo not given) | 134% (inactive) |
| Clc1nn2c(Cn3cnc4c(NCc5ccccc5)ncnc43)nnc2c2ccccc12 | 35.3% (inactive) |
| CCN(CC)CCn1c(=O)c2cc(OC)c(OC)cc2c2ccc3cc4c(cc3c21)OCO4 | -13.5% (active) |
| Nc1c(C(=O)Nc2ccc(C(F)(F)F)cc2)sc2nc(-c3cnccn3)cc(-c3cccs3)c12 | 69.9% (inactive) |
| CC12CCC(CC1)C(C)(C)O2 | 108% (inactive) |
| [B-][N+](CC)(CC)c1ccccc1 | 104% (inactive) |
| C#C[C@]1(O)CC[C@H]2[C@@H]3CC=C4c5nc(N)sc5CC[C@]4(C)[C@H]3CC[C@@]21C | 34% (inactive) |
| O=C1Cc2ccccc2C(=O)N1 | 45.8% (inactive) |
| COc1ccc(/C=C(/C(=O)N2CCN(Cc3ccccc3)CC2)c2cc(OC)c(OC)c(OC)c2)cc1O | 20.4% (inactive) |
| COc1cc(/C=C/c2nnc(-c3cc(-c4ccccc4)n[nH]3)o2)cc(OC)c1OC | 101% (inactive) |
| CCCn1c(=O)[nH]c(N)c([C@H]2c3ccccc3Oc3[nH]c(=O)n(CCC)c(=O)c32)c1=O | 68.7% (inactive) |
| COC(=O)C(C)Oc1ccc(OC#N)cc1 (stereo not given) | 99% (inactive) |
| CC(C)(C)c1ccc(C(=O)Nc2sc3c(c2C#N)CCC(=O)C3)cc1 | 2.73% (active) |
| CN1CCN(c2ccc3nc(/N=C/c4ccc5sc(-c6ccc([N+](=O)[O-])cc6)nc5c4)sc3c2)CC1 | 109% (inactive) |
